# Most compounds without a hit are left out; they make up all but 7.3% or so of the library.
# NPC1 promoter act: NPC1 promoter activation; Huh7 NPC1 promoter luciferase reporter, 24 h; Potency, µM (series often up to 9.22 µM), inactives show top-dose activation, most hits filed as activators; actives 2.4% (n = 320,000); AID 485313; also: % of control where 0% means no effect; nearly all actives have a fitted effect of over 60% in size
#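 Luciferase expression driven by the NPC1 promoter was measured in stably transfected Huh7 cells after a 24 h compound incubation, using a luciferase reagent and a luminescence read.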
# FLuc counter: counter-screen for miR-21 project: firefly luciferase inhibitors or activators; actives 6.9% (n = 360,000); P08659; AID 588342; purified FLuc, Km substrates, luminescence inhibition; Potency, µM (highest dose often 57.5 µM), inactives show at the highest dose activity change, negative = inhibition, usual class: inhibitors;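 also: plate controls were vehicle for no effect and reference inhibitor for full effect; nearly all actives have a fitted effect of over 55% in size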
# Target sequence (P08659 whole entry, looked up): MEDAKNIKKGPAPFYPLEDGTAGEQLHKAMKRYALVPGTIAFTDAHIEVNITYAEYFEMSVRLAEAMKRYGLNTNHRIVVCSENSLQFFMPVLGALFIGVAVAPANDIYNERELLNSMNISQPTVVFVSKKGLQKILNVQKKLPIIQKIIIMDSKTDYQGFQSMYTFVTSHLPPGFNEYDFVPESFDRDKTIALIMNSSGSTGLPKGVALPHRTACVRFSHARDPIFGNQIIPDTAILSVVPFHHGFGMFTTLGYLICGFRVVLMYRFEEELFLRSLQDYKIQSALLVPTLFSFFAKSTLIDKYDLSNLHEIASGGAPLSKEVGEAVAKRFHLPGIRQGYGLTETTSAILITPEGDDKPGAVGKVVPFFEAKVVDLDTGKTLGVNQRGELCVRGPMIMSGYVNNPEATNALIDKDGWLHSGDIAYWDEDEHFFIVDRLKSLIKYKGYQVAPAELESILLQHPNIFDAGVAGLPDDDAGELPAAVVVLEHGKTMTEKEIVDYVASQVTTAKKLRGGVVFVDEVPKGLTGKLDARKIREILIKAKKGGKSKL
#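 Purified P. pyralis luciferase (10nM final) with 10uM D-luciferin and 10uM ATP (Km levels) in 50mM Tris acetate pH 7.5, 10mM Mg acetate, 0.01% Tween-20, 0.05% BSA; qHTS 6-point titration, ~60 µM downward; luminescence read.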
# SMN2 splice up: increases expression of the SMN2 splice variant | HEK293 SMN2-luciferase splicing reporter, luminescence, 30-36 h | Potency, µM (doses to about 46.1 µM), without a hit: at the highest dose activity change, positive = activation, actives largely listed as activators | AID 1458 | actives 2.8% (n = 210,000); also: % of control where 0% means no effect; nearly all actives have a fitted effect of over 55% in size
#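 qHTS luciferase splicing reporter: luminescence rises when SMN2 exon 7 is included in transfected HEK293 cells. Compound exposure lasted 30-36 h at 37C, with 4.5 mM final sodium butyrate as control, followed by a ONE-Glo read.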
# ELG1 genotoxic: inducers of genotoxicity in HEK293T ELG1-luciferase cells. HEK293T ELG1-luciferase reporter, luminescence, 16 h. Potency, µM (titrated, usually from 46 µM), without a hit: top-dose activity change, positive = activation, usual class: activators. actives 1.3% (n = 330,000); also: % of control where 0% means no effect; nearly all actives have a fitted effect of over 60% in size
#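 Genotoxicity was scored as increased ELG1-luciferase reporter signal, measured by ONE-Glo luminescence (30 min, room temperature). Compound or vehicle exposure of the HEK293T reporter cells lasted 16 hr at 37°C.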
# Rab9 promoter act: Rab9 promoter activation | Huh7 Rab9 promoter-luciferase reporter, luminescence, 24 h | Potency, µM (titrated, usually from 9.22 µM), inactives show at the highest dose activation, negative = inhibition, hits mostly activators | actives 2.8% (n = 320,000) | AID 485297; also: % of control where 0% means no effect; nearly all actives have a fitted effect of over 60% in size
#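 Huh7 cells stably carrying a Rab9 promoter-luciferase reporter, 1500 cells per well in OP-MEM I with 10% FBS, treated with compound 24 hours at 37C. Luciferase activity read by luminescence after 10 minutes with Amplite reagent.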
# Luc counter: counter-screen: inhibitors of Kinase-Glo firefly luciferase; Q27757; Kinase-Glo luciferase, ATP luminescence, 8 min; Potency, µM (highest dose often 38.3 µM), for inactives: at the highest dose activity change, negative = inhibition, most hits filed as inhibitors; actives 0.28% (n = 200,000); also: % is scaled to controls: 0 for no effect and ±100 for the full control effect; nearly all actives have a fitted effect of over 60% in size
#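 Substrate mix (final 50 mM imidazole pH 7.2, 50 mM KCl, 7 mM MgCl2, 10 uM ATP, 0.01% Tween 20, 0.05% BSA) plus pin-tool compound, then Kinase-Glo detection mix; 8 min ambient, luminescence read.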
# * hit, by the source's call; ? = inconclusive; . = not tested or not shown; [ ] = remark or other dose. Calls follow the shape of the dose curve; as a rule, active = well fitted curve in the direction sought with a large enough effect; inconclusive = small, poorly fitted or top-dose-only effect, or another doubt; inactive = no such curve, though single readings can be large; an effect the other way counts as inactive or inconclusive. Potency is read from the fitted curve at half-maximal effect.
SMILES,NPC1 promoter act,FLuc counter,SMN2 splice up,ELG1 genotoxic,Rab9 promoter act,Luc counter
CC(=O)Nc1ccc(/C=N/Nc2nc3ccccc3s2)cc1,0.708µM*,0.953µM*,.,2.59µM*,0.447µM*,.
COc1cc(/C=N/NC(=O)c2c(-c3ccccc3)noc2C)cc(OC)c1OC,-5.4%,1.9%,13.2%[1.84 µM],0.0%,-0.2%,-0.6%
CCCCN(C(=O)c1ccc2c(c1)OCCO2)c1c(N)n(CC(C)C)c(=O)[nH]c1=O,-5.1%,1.4%,.,2.3%,1.6%,.
COc1cccc(-c2nnn(C/C(N)=N/O)n2)c1,10.7%,-19.3%,10.6%,7.6%,?,-3.1%
Cc1ccc(NC(=O)C(=O)NCC2CCCO2)cc1 (stereo not given),?,?,14.1µM*,?,3.98µM*,-5.0%
COc1ccc(/C=N/Nc2nc3ccccc3s2)cc1O,?,0.239µM*,17.0%,2.31µM*,?,-9.3%
Cc1c(NC(=O)c2ccc(NC(=O)C3CC3)cc2)cccc1C(=O)O,-0.4%,15.1µM*,.,-1.8%,7.0%,.
O=C1CC(c2cc(-c3ccccc3)no2)C1,?,?,.,?,2.82µM*,.
COc1ccc(CC(=O)NC(=S)Nc2ccc(S(N)(=O)=O)cc2)cc1,-0.4%,1.9%,-9.5%,0.1%,0.0%,0.2%
Oc1[nH]c2ccccc2c1N=Nc1c(F)c(F)c(C(F)(F)F)c(F)c1F,0.2%,1.0%,.,2.1%,2.4%,.
Oc1ccccc1/C=N/Nc1ccnc(SCc2ccccc2)n1,-3.6%,0.9%,2.2%,-1.5%,-41.2%,-3.2%
Cc1cc(C)nc(SCC(=O)c2cc3ccccc3oc2=O)n1,1.7%,-7.7%,-9.2%,-0.3%,-0.8%,-0.2%
CCc1ccc(C2=NNC(=Nc3cccc(S(=O)(=O)N(C)C)c3)SC2)cc1,22.5%,10.7µM*,-79.9%,3.7%,10.0%,-0.7%
Cc1cccc(C)c1OCC(=O)Nc1ccc2c(c1)C(=O)NC2=O,-2.6%,-0.6%,.,0.2%,0.4%,.
COc1ccccc1-c1cc(C(=O)NC(C)C)no1,3.16µM*,13.5µM*,28.6%,?,2.82µM*,-6.4%
c1ccc(OCCSc2nnnn2C2CCCCC2)cc1,0.562µM*,2.13µM*,11.2µM*,?,1µM*,-0.2%
CCC(C)C1C(C#N)=C(N)Oc2n[nH]c(-c3ccccc3)c21 (stereo not given),-0.9%,-1.3%,5.3%,-12.3%,-3.5%,0.7%
c1cncc(-c2nc(-c3ccc4c(c3)OCCO4)cs2)c1,0.891µM*,1.69µM*,.,?,0.562µM*,.
Cc1cccc(C)c1OCC(=O)Nc1ccc2c(c1)OCCO2,13.1%,?,.,?,17.2%,.
O=C(O)COCC(=O)N1CCN(C(c2ccccc2)c2ccccc2)CC1,0.4%,2.1%,.,-0.6%,-0.7%,.
CCc1ccc(C(=O)/C=C/c2ccc([N+](=O)[O-])o2)cc1,-10.9%,10.7µM*,-92.2%,?,-29.3%,-8.7%
Cc1ccnc(NC(=O)CCCc2ccccc2)c1,?,23.9µM*,?,18.1%,?,-2.3%
CCOC(=O)c1c(C)[nH]c(C=Nc2ccccc2)c1O,?,1.6%,?,3.4%,?,-2.0%
Cc1ccc(C(=O)O/N=C2\CCSc3ccc(C)cc32)cc1,-2.3%,7.57µM*,-2.0%,?,0.5%,-5.5%
Cn1c(N=Nc2ccc(N3CCOCC3)cc2)[n+](C)c2ccccc21,-14.1%,7.57µM*,-2.9%,8.9%,-10.0%,12.6µM*
SMILES,NPC1 promoter act,FLuc counter,SMN2 splice up,ELG1 genotoxic,Rab9 promoter act,Luc counter
COc1ccc(C2CC(=O)c3ccccc3O2)cc1 (stereo not given),?,15.1µM*,-5.0%,?,?,10.3%
CCN1CCN(C(=O)c2ccc(-c3nc4ccccc4s3)s2)CC1,?,?,11.2µM*,13.8%,2.24µM*,-5.8%
CN(C)/C=C/C(=O)c1ccc(F)cc1,-2.8%,-8.5%,-12.0%,-0.4%,10.8%,-2.7%
C=CCOc1ccc2c(c1)C(=NO)c1cc(OCC=C)ccc1-2,-1.7%,?,-34.0%,3.4%,0.7%,0.6%
O=C(Nc1ccccc1NC(=O)c1c(F)cccc1F)c1c(F)cccc1F,1.1%,-2.2%,.,-1.9%,-9.1%,.
N#CCC(=O)N/N=C/c1ccc(OC2CSC2)cc1,1.2%,-12.3%,5.2%,4.1%,8.5%,1.6%
Cc1cc(C)n2cc(CSc3nc4ccccc4s3)nc2n1,?,21.3µM*,11.2µM*,?,3.55µM*,2.9%
CC(OC(=O)C1CC(=O)N(Cc2ccco2)C1)C(=O)Nc1ccc(F)cc1Cl (stereo not given),-2.6%,1.7%,.,2.2%,3.3%,.
Cc1cccc(N/N=C/c2ccc(O)c(O)c2O)c1,-4.0%,?,.,-3.9%,-2.0%,.
O=C(N/N=C/c1ccco1)c1ccc2nc[nH]c2c1,-0.6%,-5.1%,.,-0.4%,-3.6%,.
CCOC(=O)C1=C(c2ccccc2)OC(N)=C(C#N)C1c1ccco1 (stereo not given),9.9%,1.0%,-7.0%,1.4%,-6.1%,15.3%
COC(=O)c1cc(/C=C/c2ccccc2)[nH]n1,?,16.9µM*,.,17.0%,?,.
c1ccn2cc(-c3ccc4c(c3)OCO4)cc2c1,?,3.38µM*,12.6µM*,?,3.16µM*,-18.6%
c1ccc(CSc2nc3ncncc3[nH]2)cc1,7.9%,16.9µM*,.,3.7%,20.2%,.
O=C(COc1ccc(Br)cc1)c1ccc2c(c1)CCCC2,16.0%,?,-8.3%,4.6%,11.6%,-5.1%
CC1=CC(c2ccccc2)=Nc2ccc(C)cc2N1,3.55µM*,6.75µM*,10µM*,11.6µM*,3.98µM*,-25.2%
COc1cccc(-c2nc(SCC(=O)NCc3ccco3)c3c(=O)n(C)c(=O)n(C)c3n2)c1,.,-4.1%,.,.,.,.
COc1ccccc1-c1cc(C(=O)Nc2cc(OC)c(OC)c(OC)c2)no1,.,-19.2%,-31.8%,.,.,.
CNS(=O)(=O)c1ccc(NC(=O)c2ccccn2)cc1,?,15.1µM*,20µM*,?,2.82µM*,-9.6%
O=C(Nc1ccccc1NC(=O)NC1CCCCC1)NC1CCCCC1,-5.4%,?,-78.2%,-31.1%,-6.7%,-2.1%
COc1ccc2c(c1)sc1nc(-c3ccccc3)cn12,-14.3%,0.0338µM*,0.398µM*,?,?,10µM*
CSc1ccccc1OCc1cc(C(=O)N2CCCC2c2nonc2C)no1 (stereo not given),2µM*,8.49µM*,.,?,2.24µM*,.
Cc1cccc(C(=O)OCC(=O)N2CCc3ccccc3C2)c1O,.,.,.,-3.6%,.,.
Cc1cccc(-c2onc3ccc(C4(C)OCCO4)cc23)c1,2.8%,-19.0%,-39.2%,-3.5%,1.5%,-2.6%

# Screening data deposited in PubChem by National Center for Advancing Translational Sciences (NCATS).
